The list is not random: actives were taken first. Their share in the collection is about 7.9%.
HT1080 IDH1KD tx: HT-1080 IDH1 knockdown cell toxicity (counter line); HT-1080 IDH1 knockdown viability, ATP luminescence, 48 h; Potency, µM (titrated, usually from 46.1 µM), most hits filed as cytotoxic; actives 2% (n = 360,000); AID 686971
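IDH1KD HT-1080 cells, 750/well, RPMI + 5% FBS; compound pinned after 2 h settling; 48 h, 37 °C; CellTiter-Glo luminescence; % activity normalised to DMSO and no-cell wells; curves fitted, classed by r2 and efficacy.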
KB-3-1 cytotox: KB-3-1 parental cell cytotoxicity; Potency, µM (titrated, usually from 46.1 µM), hits mostly cytotoxic; AID 1347075; actives 1.4% (n = 400,000); KB-3-1 viability, CellTiter-Glo ATP luminescence, 72 h; also: nearly all actives have a fitted effect of over 60% in size
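72 h, 37 °C compound treatment of KB-3-1 parental cells; CellTiter-Glo added, 10 min, luminescence read. Data corrected against DMSO-only plates and normalized before curve fitting.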
SW480 rerep: DNA re-replication induction in SW480 cells | SW480 DNA re-replication, Hoechst DNA content imaging, 48 h | Potency, µM (doses to about 46.1 µM), usual class: activators | actives 1.8% (n = 340,000); also: nearly all actives have a fitted effect of over 55% in size
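Readout is total intensity of Hoechst-stained nuclei, excited at 405 nm and collected at 500-530 nm. Compound treatment lasted 48 hr at 37 C in 5% CO2 before staining.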
HT1080NT lethal: kills 2HG-producing HT-1080-NT fibrosarcoma cells; HT-1080-NT fibrosarcoma viability, CellTiter-Glo ATP luminescence, 48 h; Potency, µM (highest dose often 46.1 µM), hits mostly cytotoxic; actives 1.6% (n = 360,000); AID 686970;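 also: NT is the 2HG producing partner of a matched IDH1 knockdown line; nearly all actives have a fitted effect of over 55% in size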
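Read-out is CellTiter-Glo luminescence after 10 minutes at room temperature, following 48 hours' compound treatment of HT-1080-NT cells (750 cells/well, RPMI, 5% FBS, 37 degrees C).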
KB-V1 cytotox: kills drug-selected multidrug resistant KB-V1 cells. Potency, µM (doses to about 46.1 µM), usual class: cytotoxic. KB-V1 MDR cells viability, CellTiter-Glo, 72 h. actives 3.4% (n = 400,000); also: nearly all actives have a fitted effect of over 60% in size
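KB-V1 MDR subline cells in DMEM (phenol-red free, 10% FBS) exposed to compounds in qHTS concentration series for 72 h at 37 degrees C. Viability read by CellTiter-Glo luminescence; concentration-effect curves fitted after normalization and correction.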
MCF10A rerep: induces DNA re-replication in MCF 10a normal breast cells. Potency, µM (titrated, usually from 46.1 µM), actives largely listed as activators. AID 624296. actives 2.9% (n = 350,000). MCF 10A DNA re-replication, Hoechst nuclear intensity, 48 h; also: nearly all actives have a fitted effect of over 50% in size
Numbers stand for hits; [ ] = remark or other dose. Calls follow the shape of the dose curve; as a rule, active = well fitted curve in the direction sought with a large enough effect; inconclusive = small, poorly fitted or top-dose-only effect, or another doubt; inactive = no such curve, though single readings can be large; an effect the other way counts as inactive or inconclusive.

For C[C@@H]1CN([C@H](C)CO)C(=O)CCCn2nncc2CO[C@@H]1CN(C)S(=O)(=O)c1ccc(-n2cccn2)cc1 the results were HT1080 IDH1KD tx inactive, KB-3-1 cytotox inactive, HT1080NT lethal inactive and KB-V1 cytotox inactive.
For O=S(=O)(O)c1cccc2cccc(Nc3ccccc3)c12 the results were HT1080 IDH1KD tx inactive, KB-3-1 cytotox inactive, SW480 rerep 16.4µM, HT1080NT lethal inactive, KB-V1 cytotox inactive and MCF10A rerep 20.6µM.
`COc1ccc2ccc3cccc[n+]3c2c1` gave HT1080 IDH1KD tx inactive, KB-3-1 cytotox 13µM, SW480 rerep inconclusive, HT1080NT lethal inactive, KB-V1 cytotox inactive and MCF10A rerep inconclusive.
For Cc1cccc(S(=O)(=O)N[C@@H]2CC[C@@H](CCNS(=O)(=O)c3ccccc3F)O[C@@H]2CO)c1 the results were HT1080 IDH1KD tx inactive, KB-3-1 cytotox inactive, HT1080NT lethal inactive and KB-V1 cytotox inactive.
`CC(O)(c1ccccc1)[N+]1(CC(=O)c2ccccc2)C=CC=C1` (stereo unspecified) gave KB-3-1 cytotox inactive and KB-V1 cytotox inactive.
`COc1ccc(N(CC(=O)NC2CCCCC2)C(=O)c2ccc(C)s2)c(OC)c1` gave HT1080 IDH1KD tx inactive, KB-3-1 cytotox inactive, SW480 rerep inactive, HT1080NT lethal inactive, KB-V1 cytotox inconclusive and MCF10A rerep inactive.
Screening O=C(CSc1nnc(-c2c[nH]c3ccccc23)n1C1CC1)NC1CCS(=O)(=O)C1 (stereo unspecified) returned HT1080 IDH1KD tx inactive, KB-3-1 cytotox inactive, HT1080NT lethal inactive and KB-V1 cytotox inactive.
`COc1ccc(C2c3c(ncn(CCCN4CCOCC4)c3=N)Oc3ccc4ccccc4c32)cc1OC` (stereo unspecified) gave HT1080 IDH1KD tx inactive, KB-3-1 cytotox inactive, SW480 rerep 18µM, HT1080NT lethal inactive, KB-V1 cytotox inactive and MCF10A rerep inactive.
For CCO[C@H]1OC(C(=O)NC2CC2)=C[C@@H](c2ccccc2)[C@@H]1CCCO the results were HT1080 IDH1KD tx inconclusive, KB-3-1 cytotox inactive, SW480 rerep inconclusive, HT1080NT lethal inconclusive, KB-V1 cytotox inactive and MCF10A rerep 23µM.
CCNC(=S)N1CCC(C(=O)c2ccc(F)cc2)CC1 was read as HT1080 IDH1KD tx inactive, KB-3-1 cytotox inactive, HT1080NT lethal inactive and KB-V1 cytotox inactive.
`CCOC(=O)N1CCN(CC(=O)Nc2c(C(=O)OC)[nH]c3cc(C)ccc23)CC1` gave HT1080 IDH1KD tx inactive, KB-3-1 cytotox inactive, SW480 rerep inactive, HT1080NT lethal inactive, KB-V1 cytotox inactive and MCF10A rerep inactive.
Screening Cc1ccc(C)c(N2CCN(C(=O)CCCN3C(=S)NC(C)(C)CC3C)CC2)c1 (stereo unspecified) returned HT1080 IDH1KD tx inconclusive, KB-3-1 cytotox 21µM, SW480 rerep inactive, HT1080NT lethal inconclusive, KB-V1 cytotox inconclusive and MCF10A rerep inactive.
CN(C)CCNc1ncnc2c1ncn2[C@H]1CN(Cc2ccc(F)cc2)C[C@@H](CO)O1 was read as HT1080 IDH1KD tx inactive, KB-3-1 cytotox 8.2µM, HT1080NT lethal inactive and KB-V1 cytotox inactive.
Screening O=C(CNC(=O)C(c1ccccc1)c1ccccc1)N/N=C/c1ccc(O)cc1O returned HT1080 IDH1KD tx 7.3µM, KB-3-1 cytotox inconclusive, SW480 rerep inconclusive, HT1080NT lethal inconclusive, KB-V1 cytotox inactive and MCF10A rerep inconclusive.
Screening CC(NC(=O)c1ccccc1NC(=O)c1nsc2ccccc12)c1ccccc1 (stereo unspecified) returned KB-3-1 cytotox inactive and KB-V1 cytotox inactive.
For O=C(c1nc(-c2ccc(Cl)cc2)n2c1CCCCC2)N1CCN(c2ccccc2F)CC1 the results were KB-3-1 cytotox inconclusive and KB-V1 cytotox inactive.
For CN(C)C(=O)[C@H]1C[C@H]1[C@@H](O)[C@H](CO)NC(=O)[C@H](COCc1ccccc1)NC(=O)OC(C)(C)C the results were HT1080 IDH1KD tx inactive, KB-3-1 cytotox inactive, SW480 rerep inactive, HT1080NT lethal inactive, KB-V1 cytotox inactive and MCF10A rerep inactive.

Screening results deposited in PubChem BioAssay by National Center for Advancing Translational Sciences (NCATS).
